Experimental data reported in the supplement of paper PMC9694430.

Legend:
Experiment in all cases: thermal shift delta Tm vs DMSO control; higher = stronger stabilization (binding)
Settings in all cases: 12.5 µM; protein concentration 2 µM
LOC_OS02G45750-cb003 = tested on: LOC_OS02G45750-cb003
Summary of the method: (§1)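 Compounds dissolved in DMSO were added to purified rice kinase domain constructs, which had been expressed in E. coli, for differential scanning fluorimetry. Each well held 19.5 μl of 2 μM kinase in 100 mM potassium phosphate pH 7.5, 150 mM NaCl, 10% glycerol and 5 × SYPRO Orange. Fluorescence was followed from 25°C to 95°C at a rate of 0.05°C/s. Shifts in Boltzmann-fitted melting temperature are triplicate means relative to DMSO-only protein.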

LOC_OS02G54510-cb004 = tested on: LOC_OS02G54510-cb004
Summary of the method: as §1

LOC_OS03G04050-cb001 = tested on: LOC_OS03G04050-cb001
Summary of the method: as §1

LOC_OS03G12390-cb001 = tested on: LOC_OS03G12390-cb001
Summary of the method: as §1

LOC_OS03G27990-cb004 = tested on: LOC_OS03G27990-cb004
Summary of the method: as §1

LOC_OS03G50450-cb001 = tested on: LOC_OS03G50450-cb001
Summary of the method: as §1

LOC_OS03G50810-cb003 = tested on: LOC_OS03G50810-cb003
Summary of the method: as §1

LOC_OS04G35114-cb001 = tested on: LOC_OS04G35114-cb001
Summary of the method: as §1

LOC_OS04G38480-cb003 = tested on: T1, LOC_OS04G38480-cb003
T1 sequence (whole entry): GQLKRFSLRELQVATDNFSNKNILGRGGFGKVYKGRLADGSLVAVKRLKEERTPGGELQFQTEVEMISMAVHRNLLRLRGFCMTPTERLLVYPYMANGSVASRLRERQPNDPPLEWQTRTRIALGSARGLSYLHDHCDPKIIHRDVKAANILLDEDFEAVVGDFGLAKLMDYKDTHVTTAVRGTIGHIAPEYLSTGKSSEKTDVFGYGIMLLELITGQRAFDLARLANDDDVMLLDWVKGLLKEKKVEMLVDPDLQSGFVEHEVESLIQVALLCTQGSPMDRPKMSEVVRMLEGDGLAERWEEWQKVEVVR
Summary of the method: as §1

LOC_OS04G41100-cb001 = tested on: T2, LOC_OS04G41100-cb001
T2 sequence (whole entry): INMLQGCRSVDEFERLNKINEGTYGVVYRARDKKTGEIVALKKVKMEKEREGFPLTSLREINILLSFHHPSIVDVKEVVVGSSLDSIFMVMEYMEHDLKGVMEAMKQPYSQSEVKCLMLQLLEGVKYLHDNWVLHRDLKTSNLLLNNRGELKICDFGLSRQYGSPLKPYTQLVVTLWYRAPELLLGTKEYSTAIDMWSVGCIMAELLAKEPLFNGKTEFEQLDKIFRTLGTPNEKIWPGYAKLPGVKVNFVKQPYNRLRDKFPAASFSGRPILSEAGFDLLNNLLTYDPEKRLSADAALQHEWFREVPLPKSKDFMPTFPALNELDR
Summary of the method: as §1

## CO[C@H]1C[C@@H]2CC[C@@H](C)[C@@](O)(O2)C(=O)C(=O)N2CCCC[C@H]2C(=O)O[C@H]([C@H](C)C[C@@H]2CC[C@@H](OCCO)[C@H](OC)C2)CC(=O)[C@H](C)/C=C(\C)[C@@H](O)[C@@H](OC)C(=O)[C@H](C)C[C@H](C)/C=C/C=C/C=C/1C [Everolimus (RAD001)]
LOC_OS02G45750-cb003
  thermal shift delta Tm: 0.22 °C
LOC_OS02G54510-cb004
  thermal shift delta Tm: -0.05 °C
LOC_OS03G04050-cb001
  thermal shift delta Tm: 0.59 °C
LOC_OS03G12390-cb001
  thermal shift delta Tm: 0.14 °C
LOC_OS03G27990-cb004
  thermal shift delta Tm: -0.04 °C
LOC_OS03G50450-cb001
  thermal shift delta Tm: -0.1 °C
LOC_OS03G50810-cb003
  thermal shift delta Tm: 0.05 °C
LOC_OS04G35114-cb001
  thermal shift delta Tm: -0.39 °C
LOC_OS04G38480-cb003
  thermal shift delta Tm: 0.94 °C
LOC_OS04G41100-cb001
  thermal shift delta Tm: 0.65 °C

## O=C1CCc2c(Oc3ccc4c(c3)[C@@H]3[C@H](O4)[C@H]3c3nc4cc(C(F)(F)F)ccc4[nH]3)ccnc2N1 [Lifirafenib (BGB-283)]
LOC_OS02G45750-cb003
  thermal shift delta Tm: 2.06 °C
LOC_OS02G54510-cb004
  thermal shift delta Tm: 5.22 °C
LOC_OS03G04050-cb001
  thermal shift delta Tm: 0.52 °C
LOC_OS03G12390-cb001
  thermal shift delta Tm: 0.76 °C
LOC_OS03G27990-cb004
  thermal shift delta Tm: 0.6 °C
LOC_OS03G50450-cb001
  thermal shift delta Tm: 0.51 °C
LOC_OS03G50810-cb003
  thermal shift delta Tm: 0.57 °C
LOC_OS04G35114-cb001
  thermal shift delta Tm: 0.81 °C
LOC_OS04G38480-cb003
  thermal shift delta Tm: 3.35 °C
LOC_OS04G41100-cb001
  thermal shift delta Tm: 0.63 °C

## N#Cc1cccc(-c2c[nH]c3ncnc(N4CCOCC4)c23)c1
LOC_OS02G45750-cb003
  thermal shift delta Tm: 3.36 °C
LOC_OS02G54510-cb004
  thermal shift delta Tm: 0.44 °C
LOC_OS03G04050-cb001
  thermal shift delta Tm: 0.26 °C
LOC_OS03G12390-cb001
  thermal shift delta Tm: 3.14 °C
LOC_OS03G27990-cb004
  thermal shift delta Tm: 0.37 °C
LOC_OS03G50450-cb001
  thermal shift delta Tm: -0.1 °C
LOC_OS03G50810-cb003
  thermal shift delta Tm: 2.96 °C
LOC_OS04G35114-cb001
  thermal shift delta Tm: 5.02 °C
LOC_OS04G38480-cb003
  thermal shift delta Tm: 1.08 °C
LOC_OS04G41100-cb001
  thermal shift delta Tm: 0.06 °C

## Nc1ccc(-c2ccc3ncc4ccc(=O)n(-c5cccc(C(F)(F)F)c5)c4c3c2)cn1 [Torin 2]
LOC_OS02G45750-cb003
  thermal shift delta Tm: 2.36 °C
LOC_OS02G54510-cb004
  thermal shift delta Tm: -0.06 °C
LOC_OS03G04050-cb001
  thermal shift delta Tm: 0.2 °C
LOC_OS03G12390-cb001
  thermal shift delta Tm: 0.23 °C
LOC_OS03G27990-cb004
  thermal shift delta Tm: 0.43 °C
LOC_OS03G50450-cb001
  thermal shift delta Tm: 0.37 °C
LOC_OS03G50810-cb003
  thermal shift delta Tm: 0.92 °C
LOC_OS04G35114-cb001
  thermal shift delta Tm: 2.97 °C
LOC_OS04G38480-cb003
  thermal shift delta Tm: 0.88 °C
LOC_OS04G41100-cb001
  thermal shift delta Tm: 0.27 °C

## C[C@@H]1CN(C(=O)c2ccc(NC(=O)c3cc(O[C@H](C)c4c(Cl)ccc(F)c4Cl)c(N)nn3)cc2)C[C@H](C)N1 [Ensartinib (X-396)]
LOC_OS02G45750-cb003
  thermal shift delta Tm: 6.54 °C
LOC_OS02G54510-cb004
  thermal shift delta Tm: 3.48 °C
LOC_OS03G04050-cb001
  thermal shift delta Tm: -0.25 °C
LOC_OS03G12390-cb001
  thermal shift delta Tm: 2.86 °C
LOC_OS03G27990-cb004
  thermal shift delta Tm: 0.07 °C
LOC_OS03G50450-cb001
  thermal shift delta Tm: 0.15 °C
LOC_OS03G50810-cb003
  thermal shift delta Tm: 5 °C
LOC_OS04G35114-cb001
  thermal shift delta Tm: 8.12 °C
LOC_OS04G38480-cb003
  thermal shift delta Tm: 5.86 °C
LOC_OS04G41100-cb001
  thermal shift delta Tm: 0.2 °C

## Cc1cc(Nc2cc(N3CCN(C)CC3)nc(/C=C/c3ccccc3)n2)n[nH]1
LOC_OS02G45750-cb003
  thermal shift delta Tm: 4.69 °C
LOC_OS02G54510-cb004
  thermal shift delta Tm: 2.74 °C
LOC_OS03G04050-cb001
  thermal shift delta Tm: 0.21 °C
LOC_OS03G12390-cb001
  thermal shift delta Tm: 4.05 °C
LOC_OS03G27990-cb004
  thermal shift delta Tm: 2.48 °C
LOC_OS03G50450-cb001
  thermal shift delta Tm: 8.43 °C
LOC_OS03G50810-cb003
  thermal shift delta Tm: 7.16 °C
LOC_OS04G35114-cb001
  thermal shift delta Tm: 6.22 °C
LOC_OS04G38480-cb003
  thermal shift delta Tm: 1.95 °C
LOC_OS04G41100-cb001
  thermal shift delta Tm: 1.86 °C

## O=C1NC(=O)/C(=C/c2ccc3c(c2)OC(F)(F)O3)S1
LOC_OS02G45750-cb003
  thermal shift delta Tm: 1.3 °C
LOC_OS02G54510-cb004
  thermal shift delta Tm: 0.48 °C
LOC_OS03G04050-cb001
  thermal shift delta Tm: 0.81 °C
LOC_OS03G12390-cb001
  thermal shift delta Tm: 0.94 °C
LOC_OS03G27990-cb004
  thermal shift delta Tm: 0.43 °C
LOC_OS03G50450-cb001
  thermal shift delta Tm: 0.55 °C
LOC_OS03G50810-cb003
  thermal shift delta Tm: 0.65 °C
LOC_OS04G35114-cb001
  thermal shift delta Tm: 0.97 °C
LOC_OS04G38480-cb003
  thermal shift delta Tm: 1.58 °C
LOC_OS04G41100-cb001
  thermal shift delta Tm: 0.5 °C

## CC[C@@H](N)CNc1ccnc(-c2cc(-c3cnn(C)c3)ccc2O)n1
LOC_OS02G45750-cb003
  thermal shift delta Tm: 2.91 °C
LOC_OS02G54510-cb004
  thermal shift delta Tm: -0.17 °C
LOC_OS03G04050-cb001
  thermal shift delta Tm: 0.27 °C
LOC_OS03G12390-cb001
  thermal shift delta Tm: 0.67 °C
LOC_OS03G27990-cb004
  thermal shift delta Tm: 0.75 °C
LOC_OS03G50450-cb001
  thermal shift delta Tm: 0.74 °C
LOC_OS03G50810-cb003
  thermal shift delta Tm: 1.49 °C
LOC_OS04G35114-cb001
  thermal shift delta Tm: 6.46 °C
LOC_OS04G38480-cb003
  thermal shift delta Tm: 1.41 °C
LOC_OS04G41100-cb001
  thermal shift delta Tm: 2.6 °C

## Oc1ccc(Nc2nc(-c3ccc(Cl)cc3)cs2)cc1
LOC_OS02G45750-cb003
  thermal shift delta Tm: 0.87 °C
LOC_OS02G54510-cb004
  thermal shift delta Tm: -1.06 °C
LOC_OS03G04050-cb001
  thermal shift delta Tm: 1.13 °C
LOC_OS03G12390-cb001
  thermal shift delta Tm: 1.19 °C
LOC_OS03G27990-cb004
  thermal shift delta Tm: 1.07 °C
LOC_OS03G50450-cb001
  thermal shift delta Tm: 1.19 °C
LOC_OS03G50810-cb003
  thermal shift delta Tm: 1.34 °C
LOC_OS04G35114-cb001
  thermal shift delta Tm: 2.45 °C
LOC_OS04G38480-cb003
  thermal shift delta Tm: -1.18 °C
LOC_OS04G41100-cb001
  thermal shift delta Tm: 0.69 °C

## Nc1ncc(-c2ccnc(Nc3ccncc3)n2)c(CC2CC2)n1
LOC_OS02G45750-cb003
  thermal shift delta Tm: 2.65 °C
LOC_OS02G54510-cb004
  thermal shift delta Tm: 0.44 °C
LOC_OS03G04050-cb001
  thermal shift delta Tm: 0.08 °C
LOC_OS03G12390-cb001
  thermal shift delta Tm: 0.7 °C
LOC_OS03G27990-cb004
  thermal shift delta Tm: 0.32 °C
LOC_OS03G50450-cb001
  thermal shift delta Tm: 0.09 °C
LOC_OS03G50810-cb003
  thermal shift delta Tm: 0.92 °C
LOC_OS04G35114-cb001
  thermal shift delta Tm: 1.69 °C
LOC_OS04G38480-cb003
  thermal shift delta Tm: 2.3 °C
LOC_OS04G41100-cb001
  thermal shift delta Tm: 0.78 °C
